These results are taken from PubChem BioAssay.

The test system of assay [1] is PRMT1 (protein arginine N-methyltransferase 1). Kind of assay: PRMT1 binders on small-molecule microarrays, primary screen, biochemical, small-molecule microarray, 635 nm fluorescence (AID 1088).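 Also: binding of Prmt1 protein to compounds spotted on small-molecule microarray slides.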 The conditions noted are these: small-molecule microarray binding, higher = more signal.
The nature of assay [2]: yeast growth modulation, basal conditions, primary screen, YJM789 clinical isolate, OD600, 24 h (AID 1089).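 Also: growth of clinical yeast isolate S. cerevisiae YJM 789 seeded 1000 cells per well; test concentration not given here.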 The conditions noted are these: S. cerevisiae YJM789 growth, higher = more signal, called active from +8 up or from −8 down.
Assay [3] in a line: fission yeast growth modulation, primary screen, strain 972, OD600, 24 h, no modulator (AID 1090).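 Also: basal condition with compound alone and no growth modifier present; test concentration not given here.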 The conditions noted are these: S. pombe 972 growth, higher = more signal, called active from +8 up or from −8 down.
A short description of assay [4]: S. cerevisiae growth modulation with rapamycin, primary screen, strain BY4716, OD600, 96 h (AID 1091). Also: test concentration not given here. The conditions noted are these: higher = more signal, called active from +8 up or from −8 down.
Assay [5] deals with Torsin-1A-interacting protein 2 (Homo sapiens) (UniProt Q8NFQ8). As to the kind of experiment: LULL1 binders on small-molecule microarray, primary screen, cell lysate, human LULL1 lysate, 635/667 nm fluorescence (AID 1092).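 Also: probe is lysate of COS7 cells overexpressing human LULL1; score merges per-feature 667 nm fluorescence with signal-to-noise.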 As to conditions: hLULL1 lysate binding, 635 nm fluorescence, higher = more signal.
Assay [6] is described as follows: E. coli growth modulation, two-sided OD650, primary screen, E. coli filamentation project, strain DRC41, 24 h (AID 1093).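 Also: MC1000 strain lacking acrAB efflux and sulA so SOS filamentation is blocked; test concentration not given here.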 The conditions noted are these: OD650, 24 h, higher = more signal, called active from +8 up or from −8 down.
Assay [7] is described as follows: small-molecule microarray binders of probe aLefty2, primary screen, biochemical, biotinylated probe, 635/667 nm fluorescence (AID 1094).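 Also: score merges spot fluorescence near 667 nm with spot signal-to-noise ratio.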 As to conditions: higher = more signal.
Assay [8] concerns Noggin (protein binding on small-molecule microarray). Kind of assay: Noggin binders on small-molecule microarray, primary screen, biochemical, 635/667 nm fluorescence (AID 1095).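 Also: score merges 667 nm feature fluorescence with signal to noise over triplicate slides.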 The conditions noted are these: 635 nm fluorescence, higher = more signal.
The target of assay [9] is Neurogenic locus notch homolog protein 3 (Homo sapiens) (UniProt Q9UM47). As to the kind of experiment: NOTCH3 binders on small-molecule microarray, primary screen, biochemical, 635/667 nm fluorescence (AID 1096). As to conditions: NOTCH3 binding, 635 nm fluorescence, higher = more signal.
A short description of assay [10]: small-molecule microarray binders of probe aEGFR, primary screen, biochemical, biotinylated probe, 635/667 nm fluorescence (AID 1097).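 Also: probe is a biotinylated anti-EGFR antibody binding compounds printed on slides; score combines fluorescence near 667 nm and signal to noise of each spot.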 As to conditions: higher = more signal.
Assay [11] relates to Plasmodium falciparum Sir2 (PF13_0152, Sir2A). As to the kind of experiment: pfSir2 binders on small-molecule microarrays, primary screen, biochemical, small-molecule microarray, 635 nm fluorescence (AID 1098).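 Also: score merges spot fluorescence intensity with its signal-to-noise ratio.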 The conditions noted are these: small-molecule microarray binding, fluorescence 635 nm; higher = more signal.
Assay [12] can be described thus: small-molecule microarray binders of probe aDKK1, primary screen, biochemical, biotinylated probe, 635/667 nm fluorescence (AID 1099).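 Also: score merges 667nm spot fluorescence with signal to noise across triplicate slides; reference of the scale not given here.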 The conditions noted are these: higher = more signal.
Assay [13] in a line: small-molecule microarray binders of probe aCHRDL2, primary screen, biochemical, biotinylated probe, 635/667 nm fluorescence (AID 1100). The conditions noted are these: higher = more signal.
Assay [14] in a line: splicing luciferase reporter signal modulators, primary screen, spliceosome inhibition project, cell-based, HEK293, splice +/- reporter (AID 1101).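 Also: HEK293 cells carrying a splicing-competent luciferase reporter gene; test concentration not given here.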 The conditions noted are these: luminescence, 24 h, higher = more signal, called active from +8 up or from −8 down.
For assay [15], the target named is Fibroblast growth factor 10 (Homo sapiens) (UniProt O15520). As to the kind of experiment: FGF10 binders on small-molecule microarrays, primary screen, biochemical, small-molecule microarray, 635 nm fluorescence (AID 1102). The conditions noted are these: FGF10 binding, fluorescence 635 nm, higher = more signal.
Assay [16] concerns glycogen synthase kinase-3 (GSK3A per assay name; protocol says GSK3B). Kind of assay: GSK3 binders on small-molecule microarrays, primary screen, biochemical, small-molecule microarray, 635 nm fluorescence, GSK3A (AID 1103). Also: the record names both GSK3A and GSK3B. As to conditions: small-molecule microarray binding, fluorescence 635 nm; higher = more signal.
Assay [17] concerns the target Epidermal growth factor receptor (Homo sapiens) (UniProt P00533). As to the kind of experiment: EGFR binders on small-molecule microarrays, primary screen, biochemical, small-molecule microarray, 635 nm fluorescence (AID 1104).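 Also: score merges 667 nm emission intensity with spot signal to noise over triplicate slides.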 The conditions noted are these: EGFR binding, higher = more signal.
Assay [18] deals with Follistatin-related protein 3 (Homo sapiens) (UniProt O95633). As to the kind of experiment: FSTL3 binders on small-molecule microarrays, primary screen, biochemical, small-molecule microarray, 635 nm fluorescence (AID 1105).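 Also: score merges emission near 667 nm and signal to noise per printed spot across three slides.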 As to conditions: FSTL3 binding, higher = more signal.
The target in assay [19] is Dickkopf-related protein 1 (Homo sapiens) (UniProt O94907). As to the kind of experiment: DKK1 binders on small-molecule microarrays, primary screen, biochemical, small-molecule microarray, 635 nm fluorescence scan (AID 1106).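 Also: score merges emission near 667 nm with signal to noise over three replicate slides.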 As to conditions: DKK1 binding, higher = more signal.
For assay [20], the system named is Inhibin beta A chain (activin A). As to the kind of experiment: INHBA (activin A) binders on microarrays, primary screen, biochemical, small-molecule microarray, 635 nm fluorescence scan (AID 1107).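 Also: mouse activin A protein probed at 4.33 µg/mL on printed slides; score merges bound-protein fluorescence near 667 nm with spot signal-to-noise.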 The conditions noted are these: small-molecule microarray binding, higher = more signal.

The source made the active and inactive calls.

Chain of Torsin-1A-interacting protein 2 (Homo sapiens) (Q8NFQ8 whole entry, looked up): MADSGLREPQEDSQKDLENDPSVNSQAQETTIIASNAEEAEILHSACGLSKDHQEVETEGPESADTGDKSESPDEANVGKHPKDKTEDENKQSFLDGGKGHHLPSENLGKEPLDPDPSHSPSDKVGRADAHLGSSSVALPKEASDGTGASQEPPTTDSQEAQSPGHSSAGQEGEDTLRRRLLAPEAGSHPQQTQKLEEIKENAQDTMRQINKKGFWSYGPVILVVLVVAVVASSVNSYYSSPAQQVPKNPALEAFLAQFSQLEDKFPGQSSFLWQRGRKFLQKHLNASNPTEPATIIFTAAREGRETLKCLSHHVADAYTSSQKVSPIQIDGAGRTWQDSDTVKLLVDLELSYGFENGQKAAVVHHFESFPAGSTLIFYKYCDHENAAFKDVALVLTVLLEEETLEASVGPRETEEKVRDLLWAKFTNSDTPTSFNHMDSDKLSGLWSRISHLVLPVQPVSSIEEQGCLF
Chain of Dickkopf-related protein 1 (Homo sapiens) (O94907 whole entry, looked up): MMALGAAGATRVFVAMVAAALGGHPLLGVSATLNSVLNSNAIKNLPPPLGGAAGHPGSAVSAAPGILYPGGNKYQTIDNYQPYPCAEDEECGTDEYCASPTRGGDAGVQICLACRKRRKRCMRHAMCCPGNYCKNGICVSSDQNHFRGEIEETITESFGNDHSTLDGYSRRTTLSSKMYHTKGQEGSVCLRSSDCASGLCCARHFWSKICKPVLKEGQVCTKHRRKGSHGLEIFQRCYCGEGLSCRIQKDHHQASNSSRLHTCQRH
Chain of Neurogenic locus notch homolog protein 3 (Homo sapiens) (Q9UM47 whole entry, looked up): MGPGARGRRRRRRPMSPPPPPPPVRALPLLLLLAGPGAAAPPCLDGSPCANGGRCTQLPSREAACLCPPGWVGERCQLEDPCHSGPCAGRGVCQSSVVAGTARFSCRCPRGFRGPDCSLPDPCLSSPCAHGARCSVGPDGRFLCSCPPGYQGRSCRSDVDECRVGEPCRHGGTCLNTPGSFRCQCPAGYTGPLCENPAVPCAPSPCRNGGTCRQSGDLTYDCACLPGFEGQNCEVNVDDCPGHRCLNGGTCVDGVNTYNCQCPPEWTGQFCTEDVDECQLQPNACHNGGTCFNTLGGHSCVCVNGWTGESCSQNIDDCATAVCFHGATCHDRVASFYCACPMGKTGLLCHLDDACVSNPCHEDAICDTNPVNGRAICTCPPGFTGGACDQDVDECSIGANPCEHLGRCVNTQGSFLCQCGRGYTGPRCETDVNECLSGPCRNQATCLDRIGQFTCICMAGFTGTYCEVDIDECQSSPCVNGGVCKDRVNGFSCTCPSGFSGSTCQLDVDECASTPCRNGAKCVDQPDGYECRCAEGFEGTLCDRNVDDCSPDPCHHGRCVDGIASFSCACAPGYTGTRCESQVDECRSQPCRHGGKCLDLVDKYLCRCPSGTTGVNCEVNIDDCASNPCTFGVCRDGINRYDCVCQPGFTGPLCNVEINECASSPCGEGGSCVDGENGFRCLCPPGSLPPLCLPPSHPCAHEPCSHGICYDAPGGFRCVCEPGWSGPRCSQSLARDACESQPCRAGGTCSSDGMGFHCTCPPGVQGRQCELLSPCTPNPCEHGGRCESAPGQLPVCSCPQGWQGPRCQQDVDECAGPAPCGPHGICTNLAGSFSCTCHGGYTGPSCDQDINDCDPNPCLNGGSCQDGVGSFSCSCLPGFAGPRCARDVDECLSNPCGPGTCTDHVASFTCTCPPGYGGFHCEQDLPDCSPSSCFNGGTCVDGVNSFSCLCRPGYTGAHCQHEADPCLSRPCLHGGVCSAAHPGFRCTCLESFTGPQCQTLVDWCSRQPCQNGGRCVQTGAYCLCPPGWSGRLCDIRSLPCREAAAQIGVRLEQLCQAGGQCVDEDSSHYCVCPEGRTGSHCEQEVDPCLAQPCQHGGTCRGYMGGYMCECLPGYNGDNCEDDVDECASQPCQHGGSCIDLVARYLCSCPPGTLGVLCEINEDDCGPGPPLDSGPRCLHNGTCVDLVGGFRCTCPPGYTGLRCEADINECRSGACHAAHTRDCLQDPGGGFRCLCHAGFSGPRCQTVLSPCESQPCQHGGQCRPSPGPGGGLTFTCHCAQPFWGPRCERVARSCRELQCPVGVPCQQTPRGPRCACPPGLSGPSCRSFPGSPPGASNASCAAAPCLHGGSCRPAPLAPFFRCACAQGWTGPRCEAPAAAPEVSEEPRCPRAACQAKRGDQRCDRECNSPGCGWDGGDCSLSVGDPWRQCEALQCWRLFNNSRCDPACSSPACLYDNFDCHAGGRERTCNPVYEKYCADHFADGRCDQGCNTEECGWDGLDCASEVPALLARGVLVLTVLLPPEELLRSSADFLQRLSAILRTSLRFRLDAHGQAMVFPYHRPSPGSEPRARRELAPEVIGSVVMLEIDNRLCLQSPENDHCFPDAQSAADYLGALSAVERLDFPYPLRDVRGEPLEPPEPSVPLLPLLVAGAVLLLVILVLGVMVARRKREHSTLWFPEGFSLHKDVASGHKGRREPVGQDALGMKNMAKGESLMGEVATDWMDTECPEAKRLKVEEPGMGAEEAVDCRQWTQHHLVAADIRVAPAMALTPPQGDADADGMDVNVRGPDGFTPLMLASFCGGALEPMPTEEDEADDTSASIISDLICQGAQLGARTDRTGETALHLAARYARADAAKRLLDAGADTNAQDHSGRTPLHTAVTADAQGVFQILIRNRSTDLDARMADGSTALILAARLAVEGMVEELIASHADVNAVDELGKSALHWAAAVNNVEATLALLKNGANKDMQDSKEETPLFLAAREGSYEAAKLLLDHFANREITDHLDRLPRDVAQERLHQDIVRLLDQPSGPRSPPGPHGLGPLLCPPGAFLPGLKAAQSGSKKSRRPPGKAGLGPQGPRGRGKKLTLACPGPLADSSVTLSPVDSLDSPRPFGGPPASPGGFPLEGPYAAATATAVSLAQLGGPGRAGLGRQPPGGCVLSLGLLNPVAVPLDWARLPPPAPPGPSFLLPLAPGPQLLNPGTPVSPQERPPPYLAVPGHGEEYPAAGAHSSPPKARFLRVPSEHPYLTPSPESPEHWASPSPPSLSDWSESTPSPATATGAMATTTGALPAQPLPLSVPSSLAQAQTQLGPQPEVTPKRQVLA
Chain of Epidermal growth factor receptor (Homo sapiens) (P00533 whole entry, looked up): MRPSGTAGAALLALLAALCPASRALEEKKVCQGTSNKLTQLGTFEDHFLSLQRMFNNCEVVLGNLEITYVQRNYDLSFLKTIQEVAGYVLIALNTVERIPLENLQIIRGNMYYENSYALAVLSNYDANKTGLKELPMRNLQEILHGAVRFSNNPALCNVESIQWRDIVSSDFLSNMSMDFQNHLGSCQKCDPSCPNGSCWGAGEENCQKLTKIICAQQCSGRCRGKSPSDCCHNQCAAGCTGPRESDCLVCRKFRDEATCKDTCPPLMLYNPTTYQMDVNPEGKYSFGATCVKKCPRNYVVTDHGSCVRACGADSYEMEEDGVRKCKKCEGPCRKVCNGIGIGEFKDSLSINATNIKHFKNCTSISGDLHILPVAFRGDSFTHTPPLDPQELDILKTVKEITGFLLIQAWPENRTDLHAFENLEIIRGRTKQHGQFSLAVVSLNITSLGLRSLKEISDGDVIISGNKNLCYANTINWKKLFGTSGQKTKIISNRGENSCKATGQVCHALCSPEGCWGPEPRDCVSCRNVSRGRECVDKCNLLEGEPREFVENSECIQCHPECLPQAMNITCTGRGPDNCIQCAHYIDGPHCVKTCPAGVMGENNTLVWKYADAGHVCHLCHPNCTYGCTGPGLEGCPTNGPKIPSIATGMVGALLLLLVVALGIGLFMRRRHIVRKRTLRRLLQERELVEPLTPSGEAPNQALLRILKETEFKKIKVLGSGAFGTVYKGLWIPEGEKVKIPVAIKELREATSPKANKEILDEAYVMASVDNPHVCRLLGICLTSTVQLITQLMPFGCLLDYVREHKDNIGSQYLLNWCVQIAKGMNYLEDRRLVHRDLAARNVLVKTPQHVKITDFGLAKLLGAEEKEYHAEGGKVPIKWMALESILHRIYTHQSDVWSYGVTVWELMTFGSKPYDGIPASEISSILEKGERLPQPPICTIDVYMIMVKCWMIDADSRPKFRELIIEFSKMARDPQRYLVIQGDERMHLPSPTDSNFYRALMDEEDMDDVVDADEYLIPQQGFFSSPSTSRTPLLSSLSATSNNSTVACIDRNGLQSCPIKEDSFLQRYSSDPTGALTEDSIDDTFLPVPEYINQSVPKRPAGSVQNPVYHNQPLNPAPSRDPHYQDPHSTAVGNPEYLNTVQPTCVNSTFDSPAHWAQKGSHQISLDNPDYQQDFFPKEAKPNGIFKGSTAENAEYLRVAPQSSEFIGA
Chain of Fibroblast growth factor 10 (Homo sapiens) (O15520 whole entry, looked up): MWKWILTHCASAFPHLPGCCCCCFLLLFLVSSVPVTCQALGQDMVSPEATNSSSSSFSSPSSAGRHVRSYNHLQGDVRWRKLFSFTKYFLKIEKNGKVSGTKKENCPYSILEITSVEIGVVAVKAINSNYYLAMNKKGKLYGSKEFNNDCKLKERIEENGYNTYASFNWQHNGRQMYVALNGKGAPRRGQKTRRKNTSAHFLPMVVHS
Chain of Follistatin-related protein 3 (Homo sapiens) (O95633 whole entry, looked up): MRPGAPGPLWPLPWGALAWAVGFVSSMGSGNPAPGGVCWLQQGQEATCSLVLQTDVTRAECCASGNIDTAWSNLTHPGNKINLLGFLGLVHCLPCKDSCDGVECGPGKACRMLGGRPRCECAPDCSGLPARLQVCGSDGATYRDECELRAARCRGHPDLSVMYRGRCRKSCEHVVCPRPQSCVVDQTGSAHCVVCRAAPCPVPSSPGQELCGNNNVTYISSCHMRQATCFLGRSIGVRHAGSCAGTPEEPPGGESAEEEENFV

On to `C=C(CCCC)/C(=C/C[C@@H](OC(=O)c1ccncc1)c1cccc(OCCO)c1)c1cc(C(=O)OC)ccc1OC`, for which the composite z-score in assay [1] is 1.36; in assay [5], 0.48; in [7], -0.0102; in assay [8] it was 1.37; in [9] it was 1.04; in assay [10], 0.0376. Also, the composite z-score is 0.953 in assay [11]; -0.0661 in assay [12]; 0.273 in [13]; 0.74 in assay [15]; 0.764 in assay [16]; 0.53 in assay [17]. Besides, the figures for the composite z-score in assay [18], in assay [19] and in [20] were 0.933, 0.438 and 0.482, respectively. Also, the z-score in assay [2] is 0.526 (inactive); in assay [3] it was -1.17 (inactive); in [4], 0.289 (inactive); in assay [6] it was 1.27 (inactive); in assay [14], 0.151 (inactive).
Take `Cc1ccc(S[C@]2(C(=O)NCCCN(C)C)CC(=O)N(Cc3ccccc3)[C@@H]2c2ccc(CO)cc2I)cc1`: the composite z-score is 0.25 in assay [1]; 2.68 in [5]; 0.373 in [7]; -0.869 in assay [8]; -0.723 in [9]; -0.13 in assay [10]. Besides, the composite z-score was 0.16 in assay [11]; 1.09 in [12]; 1.3 in [13]; -0.347 in assay [15]; -0.753 in assay [16]; -1.12 in assay [17]. Besides, the composite z-score in assay [18] was -0.575; in assay [19], -1.37; in [20] it was 1.35. Moreover, the z-score in [2] is -1.87 (inactive); in assay [3] it was -4.8 (inactive); in assay [4], 0.768 (inactive); in [6], -0.563 (inactive); in assay [14], -1.81 (inactive).
On to `CCOC(=O)C[C@H]1[C@H](OC(=O)c2cc3ccccc3oc2=O)[C@@H](NC(=O)C2CCCCC2)c2cc(OCCCO)ccc2N1C(=O)c1ccc2ccccc2n1`, for which the composite z-score in [1] was 1.06; in assay [5] it was 1.17; in [7], -0.124; in assay [8] it was 0.87; in [9], 1.02; in [10] it was -0.154. The composite z-score was 0.631 in assay [11]; -0.245 in assay [12]; -0.273 in assay [13]; 0.68 in assay [15]; 0.413 in assay [16]; 0.258 in [17]. Also, the composite z-score in [18] amounted to 1.08; in [19], 0.493; in assay [20], 0.304. Also, the z-score in assay [2] was 0.152 (inactive); in assay [3], 0.802 (inactive); in assay [4], 1.29 (inactive); in assay [6], -0.865 (inactive); in assay [14], -0.34 (inactive).
As for `O=C1OCC=C[C@H]2OC34C=CCN(Cc5ccccc5)C(=O)[C@H]3N(CCO)C(=O)[C@@H]4[C@@H]12` (stereo not given in full), the composite z-score was 0.409 in [1]; 2.08 in [5]; -0.232 in assay [7]; -1.41 in [8]; -0.159 in assay [9]; -0.172 in assay [10]. The composite z-score in assay [11] is 1.89; in [12] it was -0.227; in assay [13] it was 0.679; in [15], -1.09; in assay [16] it was -1.46; in [17], -0.435. Also, the figures for the composite z-score in assay [18], in assay [19] and in assay [20] were -0.596, -0.965 and 0.0484, respectively. The z-score was -0.308 (inactive) in assay [2]; 0.176 (inactive) in [3]; -1.17 (inactive) in assay [4]; 2.13 (inactive) in assay [6]; -0.632 (inactive) in assay [14].
With `O=C1O[C@@H](c2ccccc2)[C@@H](c2ccccc2)N2[C@@H](c3ccccc3OCCO)[C@]3(C(=O)Nc4ccc(C#CC5=CCCCC5)cc43)[C@@H](C(=O)O)[C@H]12`, the composite z-score was 1.34 in assay [1]; 1.83 in assay [5]; 0.0748 in assay [7]; 0.269 in assay [8]; 1.05 in assay [9]; -0.0321 in [10]. Further, the composite z-score was 1.17 in [11]; 0.702 in assay [12]; 0.51 in assay [13]; 0.289 in assay [15]; 1.04 in [16]; 0.309 in assay [17]. Moreover, the composite z-score in [18] turned out to be 0.87; in assay [19] it was 0.471; in assay [20], 1.09. For the same compound, the z-score in [2] was 2.48 (inactive); in assay [3], -0.608 (inactive); in assay [4], 0.341 (inactive); in [6] it was 2.04 (inactive); in [14] it was -2.47 (inactive).
